Most compounds without a hit are left out; they make up all but 5.6% or so of the library.
PfM18AAP inh – PfM18AAP enzyme inhibition; recombinant PfM18AAP, H-Glu-NHMec fluorogenic cleavage; inhibition, % at 7.35 µM; hit rate 1.2% among 290,000;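 active = inhibition above the campaign mean inhibition over all tested compounds plus 3 SD, cut at about 28% in these data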;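 note: 0% = plate median of test compound wells and 100% = 2 mM ZnCl2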
PfGluPho inh – PfG6PD (Plasmodium falciparum) enzyme inhibition. PfGluPho enzyme, NADPH resazurin-diaphorase fluorescence. inhibition, % at 20 µM. hit rate 0.78% among 350,000. AID 504690;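 active = inhibition reaching at least a set limit at 20 µM in the primary screen, cut at about 59% in these data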;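 note: 0% = DMSO wells with substrate and 100% = DMSO wells lacking glucose-6-phosphate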
H9c2 protect – modulators protecting cardiomyocytes from myocardial damage | AID 588492 | protection from H2O2 cell death, % at 20 µM | hit rate 0.63% among 360,000 | H9c2 cardiomyocytes, H2O2 injury protection, ATPLite, 2 h;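 active = compounds giving at least 50% protection of heart cells from peroxide-induced death in the single-dose screen, raw or plate-pattern-corrected value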;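 note: 0% = DMSO wells with peroxide and 100% = DMSO wells without peroxide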
ALR H2O2 inh – inhibitors of human sulfhydryl oxidase ALR. P55789. purified ALR, DTT oxidation, H2O2 HRP-luminol luminescence. inhibition, % (concentration not given with the values). hit rate 3.8% among 290,000. AID 485317;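 active = mean replicate inhibition above about 79%, with every replicate also reaching it, limit read from the data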
Target sequence (P55789 whole entry, looked up): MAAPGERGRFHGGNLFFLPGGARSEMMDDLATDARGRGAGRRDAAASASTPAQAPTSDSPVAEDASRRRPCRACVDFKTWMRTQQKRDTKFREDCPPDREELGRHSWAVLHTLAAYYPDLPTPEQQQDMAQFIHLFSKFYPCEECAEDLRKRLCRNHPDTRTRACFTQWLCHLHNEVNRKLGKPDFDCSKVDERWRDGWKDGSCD
PHOSPHO1 block – inhibitors of human PHOSPHO1 phosphatase. recombinant PHOSPHO1, absorbance phosphatase assay. Q8TCT1. hit rate 1.1% among 290,000. inhibition, % at 13.3 µM; in the data active = inhibition above about 60%
Target sequence (Q8TCT1 whole entry, looked up): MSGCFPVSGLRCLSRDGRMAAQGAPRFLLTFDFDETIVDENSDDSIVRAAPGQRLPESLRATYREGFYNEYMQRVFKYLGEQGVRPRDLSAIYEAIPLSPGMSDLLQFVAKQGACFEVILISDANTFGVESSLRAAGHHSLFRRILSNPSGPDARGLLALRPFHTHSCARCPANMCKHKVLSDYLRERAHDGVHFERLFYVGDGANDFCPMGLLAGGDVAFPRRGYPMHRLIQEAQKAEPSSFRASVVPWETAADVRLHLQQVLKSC
The depositor's hits bear a star.

Results for Cc1ccc(C(=O)Nc2ccccc2C(=O)O)cc1S(=O)(=O)Nc1ccc(Br)cc1 ?
PfGluPho inh: -42.0; H9c2 protect: 13.8; ALR H2O2 inh: 98.3*

Results for CC(C)(C)n1cnc2cc(NCc3cccs3)ccc21 ?
PfM18AAP inh: 13.8; PfGluPho inh: 36.6; H9c2 protect: -8.0; ALR H2O2 inh: 71.4; PHOSPHO1 block: -0.6

What do the screens show for `Cc1nn2c(-c3cccc(NC(=O)CSc4nc5ccccc5o4)c3)nnc2c2ccccc12`?
PfM18AAP inh: -9.3; PfGluPho inh: 19.2; H9c2 protect: 27.6; ALR H2O2 inh: 98.7*; PHOSPHO1 block: 17.6

What do the screens show for `COc1ccc(N(CC(=O)NC2CC3CCC2C3)S(=O)(=O)c2ccc(C)c([N+](=O)[O-])c2)cc1` (stereo unspecified)?
PfM18AAP inh: 6.8; PfGluPho inh: 16.4; H9c2 protect: -7.4; ALR H2O2 inh: 0.3; PHOSPHO1 block: 16.0

Results for Cc1ccccc1N(C(=O)c1snc(C(N)=O)c1N)C(C(=O)NCc1ccccc1)c1ccc(O)cc1 (stereo unspecified) ?
PfM18AAP inh: -5.9; PfGluPho inh: -4.8; H9c2 protect: 51.4*; PHOSPHO1 block: 40.3

What do the screens show for `Oc1c(Br)cc(C=Nc2ccc3nc(-c4ccccc4)[nH]c3c2)c(O)c1Br`?
PfM18AAP inh: 28.8*; PfGluPho inh: 48.5; ALR H2O2 inh: 22.9; PHOSPHO1 block: 17.5

How did Cc1ccc2[nH]c(C(=O)NCCN3CCCC3)cc2c1 do in these assays?
PfM18AAP inh: 7.0; PfGluPho inh: -14.6; H9c2 protect: -3.7; ALR H2O2 inh: -6.4; PHOSPHO1 block: 34.0

How did COc1ccccc1N1CCN(C(=O)c2ccc3nc(-c4ccco4)c(-c4ccco4)nc3c2)CC1 do in these assays?
PfM18AAP inh: 6.7; PfGluPho inh: 6.5; H9c2 protect: 63.5*; ALR H2O2 inh: -8.6; PHOSPHO1 block: -20.8

How did COc1ccc(Cn2nnnc2C(CC(C)C)N2CCC(C(N)=O)CC2)cc1 (stereo unspecified) do in these assays?
PfM18AAP inh: -2.0; PfGluPho inh: -14.0; H9c2 protect: 5.7; ALR H2O2 inh: -2.3; PHOSPHO1 block: 65.6*

What do the screens show for `CC(C)Sc1nc2ccccc2n2cnnc12`?
PfM18AAP inh: 9.4; PfGluPho inh: 19.8; H9c2 protect: -2.4; ALR H2O2 inh: 98.7*; PHOSPHO1 block: 31.6

Results for O=C(OCC(=O)N1CCN(C(=O)c2ccco2)CC1)c1cc(-c2ccccc2)nc2ccccc12 ?
PfM18AAP inh: -13.8; PfGluPho inh: 6.4; H9c2 protect: 21.0; ALR H2O2 inh: -33.9; PHOSPHO1 block: 61.2*

Results for CCCC1C(C(=O)OCC)=C(C)NC(C)=C1C(=O)OCC ?
PfM18AAP inh: 6.5; PfGluPho inh: 9.6; H9c2 protect: -10.9; ALR H2O2 inh: 98.9*; PHOSPHO1 block: 16.0

What do the screens show for `CCCC(=O)Nc1c(-c2cccc(C)c2)c(=O)c2ccccc2n1C`?
PfM18AAP inh: -4.8; PfGluPho inh: -2.1; H9c2 protect: 1.2; ALR H2O2 inh: -22.0; PHOSPHO1 block: 50.4

How did CCc1ccc(N2CC(C)Cn3c2nc2c3c(=O)[nH]c(=O)n2C)cc1 (stereo unspecified) do in these assays?
PfM18AAP inh: -3.5; PfGluPho inh: -7.8; H9c2 protect: 1.9; ALR H2O2 inh: 2.6

What do the screens show for `Cc1nc(C(F)(F)F)ccc1C(=O)N1CCC1(C)C(=O)NS(=O)(=O)c1cccc(C#N)c1` (stereo unspecified)?
H9c2 protect: 1.3

How did COc1ccc(-c2cc(=O)oc3c(C)c(O)ccc23)cc1 do in these assays?
PfM18AAP inh: -2.1; PfGluPho inh: -22.7; H9c2 protect: 33.6; ALR H2O2 inh: -8.4; PHOSPHO1 block: 37.1

How did Cc1ccc(S(=O)(=O)N2CCOCC2)cc1NC(=O)CSc1nc2ccccc2c(=O)n1Cc1ccccc1 do in these assays?
PfM18AAP inh: 6.0; PfGluPho inh: -1.4; H9c2 protect: 11.8; ALR H2O2 inh: -7.4; PHOSPHO1 block: 4.7

What do the screens show for `COc1ccc2nc(NCc3ccccc3)[nH]c2c1`?
PfM18AAP inh: 2.1; PfGluPho inh: 2.8; H9c2 protect: -1.0; ALR H2O2 inh: 94.8*; PHOSPHO1 block: 15.4

What do the screens show for `COc1nc(Oc2ccc(/C=N/O)cc2)nc(N(C)C)n1`?
PfM18AAP inh: -6.9; PfGluPho inh: -17.2; H9c2 protect: 4.0; ALR H2O2 inh: 98.6*; PHOSPHO1 block: -72.3

What do the screens show for `CCc1cc(=O)n2[nH]c(C)c(-c3ccc(OC)cc3)c2n1`?
PfM18AAP inh: -7.7; PfGluPho inh: 8.5; H9c2 protect: 20.4; ALR H2O2 inh: 32.5; PHOSPHO1 block: 27.3

How did Cc1csc(NC(=O)CSc2ncnc3c2cnn3-c2ccccc2Cl)n1 do in these assays?
PfM18AAP inh: -5.1; PfGluPho inh: -2.4; H9c2 protect: -12.4; ALR H2O2 inh: 99.1*; PHOSPHO1 block: -24.4

Compound activity from PubChem BioAssay.
